# Most compounds without a hit are left out; they make up all but 2.4% or so of the library.
# NSD2 HMT inh: NSD2 (human) methyltransferase inhibition | O96028 | inhibition, % at 12.5 µM | hit rate 0.54% among 310,000 | NSD2 peptide methylation, AlphaScreen, 120 min
# Dyrk1A ADPGlo: blocks rat Dyrk1A kinase activity; ADP-Glo luminescence, NFATc1 peptide; inhibition, % at 12.5 µM; hit rate 0.43% among 310,000;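 also: plate controls were vehicle with enzyme for no effect and no enzyme for full effect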
# GSIS activator: GLuc luminescence reporter in INS-1E cells, primary screen for activators of glucose-dependent secretion of insulin; INS-1E GLuc reporter insulin secretion, 2-3 h; hit rate 0.61% among 370,000; AID 743287; activation, % at 16.6 µM;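 active = lowest replicate activation of at least 40%, so every replicate reaches that level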;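 also: 0% = median of neutral control wells and 100% = median of IBMX positive control wells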
# MITF act: activators of MITF-driven TRPM1 promoter activity in SK-MEL-5 cells. hit rate 0.75% among 300,000. AID 588334. activation, % at 12.5 µM. SK-MEL-5 TRPM1-promoter luciferase, 24 h; % of positive control, neutral wells = 0;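 active = mean activation of at least 80% with every replicate also reaching 80%; inconclusive = mean reaches 80% but some replicate falls short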;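 also: 0% = neutral control wells and 100% = parthenolide positive control wells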
# Wnt bcat act: activators of Wnt/beta-catenin signaling; activation, % at 9.35 µM; hit rate 1.2% among 300,000; AID 743398; Wnt/beta-catenin reporter cell assay, activator, plate reader; in the data active = activation above about 30%, passing the limit was not always enough; inconclusive = no clear call, values can overlap the other calls;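 also: 0% = neutral control wells and 100% = positive control wells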
# miR-122 sensor: blocks miR-122 activity in Huh7 sensor cells; Huh7 miR-122 Renilla luciferase sensor, 48 h; neutral wells = 0, positive control = 100; AID 602342; activation (reporter increase), % at 12.5 µM; hit rate 0.3% among 340,000;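 active = mean replicate activation score at least 90 and every replicate individually at or above 90; inconclusive = only one of the two criteria met; inactive = neither criterion met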;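 also: higher luciferase means less miR-122 activity so hits act as miR-122 inhibitors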
# * hit, by the source's call; ? = inconclusive; · = no result given; [ ] = another dose, or the depositor's remark. Rule as the data show it, unless noted: active = inhibition above about 50%; inactive = the rest.
SMILES,NSD2 HMT inh,Dyrk1A ADPGlo,GSIS activator,MITF act,Wnt bcat act,miR-122 sensor
COCCNC(=O)c1ccc2c3n(nc2c1)-c1ccc(C)cc1CO3,·,3,8,?,43*,-2
CCNC(=O)C[C@H]1C=C[C@H](NC(=O)C2CC2)[C@@H](CO)O1,·,·,5,·,·,·
C/C=C/c1ccccc1[C@H]1[C@@H](CO)N(C(=O)NC2CCCCC2)[C@H]1C#N,·,·,-7,·,·,·
CCCCc1ccc(Nc2ncnc3nc[nH]c23)cc1,·,12,·,105*,25,-14
O=[N+]([O-])c1ccc(N/N=C/c2ccccc2)c(F)c1,-2,-2,-3,87*,34*,-2
CC1Nc2ncnc(N3CCc4ccccc4C3)c2N(Cc2ccc(Br)cc2)C1=O (centres undefined),·,0,-14,6,-2,-9
O=C(NC(=S)Nc1ccccc1)c1cccs1,-5,1,4,101*,29,10
CO[C@H]1CN(C)C(=O)c2cc(NC(=O)Nc3ccccc3F)ccc2OC[C@H](C)N(C(C)=O)C[C@H]1C,·,·,-15,·,·,·
CC1CCC2(CC1)NC(=O)N(CC(=O)N(Cc1ccccc1)C(C)(C)C)C2=O (centres undefined),-3,·,2,0,-1,-4
Cc1cc(C)cc(NC(=O)CCn2cnc3cc(C)c(C)cc32)c1,1,1,-17,10,38*,·
O=C(NCC1CC1)[C@@H]1[C@@H](CO)[C@@H]2Cn3c(ccc(-c4cccnc4)c3=O)[C@H]1N2Cc1nccs1,·,·,9,·,·,0[16.7 µM]
Cc1cc2c(cc1C)C(=O)C(Br)=C(N)C2=O,48,·,-3,-61,-4,-8
O=C(NC(=S)Nc1ccc(S(=O)(=O)NC2CCCCC2)cc1)c1cccs1,-2,11,-7,-14,1,396*
CCCN(C)C[C@@H]1Oc2cc(C#Cc3cccnc3)ccc2S(=O)(=O)N([C@H](C)CO)C[C@@H]1C,·,·,-12,·,·,0[16.7 µM]
C/C=C/c1ccc([C@H]2[C@H](CO)N(C(=O)C3CCCC3)C23CN(C(=O)NC(C)C)C3)cc1,·,·,-8,·,·,·
COc1cccc(C(=O)N2C[C@H]3[C@@H](c4ccccc42)[C@@H](CO)N3C(=O)c2ccc(F)cc2)c1,·,·,9,·,·,229*[16.7 µM]
CCc1ccc(-c2c(C)sc(NC(=O)C3CCC3)c2C#N)cc1,-1,-3,139*,5,4,4
CC(=O)Nc1ccc(-c2csc(Nc3cc(C)ccn3)n2)cc1,1,·,-13,-3,12,0
c1ccc(CSc2nc3ccccc3[nH]2)cc1,·,3,-6,111*,68*,-9
COc1cc2sc3ccc(-c4ccc5[nH]ccc5c4)cc3c(=O)c2cc1OC,·,-3,7,130*,12,-6
Cc1ccc(-c2ccc(C(=O)O)c(C)n2)cc1,0,3,7,-8,-3,11
CC(C)NC(=O)Nc1ccc2c(c1)C(=O)N(C)C[C@@H](C)[C@H](CN(C)C(=O)NC(C)C)O2,·,·,-6,·,·,·
COc1ccc(/C=N/Nc2nccnc2Cl)cc1,2,·,·,1,·,·
Cc1ccc(S(=O)(=O)Nc2ccc3nc(C)sc3c2)cc1,-2,-5,·,5,·,15
COc1ccc2c3c(n(C)c2c1)[C@@H](CO)N(S(C)(=O)=O)CC31CN(C(=O)c2ccccn2)C1,·,·,3,·,·,·
SMILES,NSD2 HMT inh,Dyrk1A ADPGlo,GSIS activator,MITF act,Wnt bcat act,miR-122 sensor
COc1cc(NC(=O)c2cccs2)ccc1NC(=O)c1ccco1,1,-6,·,92*,59*,-5
CN(C)Cc1ccccc1Sc1ccc2c(c1)CCCC2,21,·,54*,·,-4,2
COc1ccc(NC(=O)Nc2ccc(F)cc2F)cc1,-1,1,4,92*,·,5
Cc1cc(=O)n2ccsc2n1,2,12,47*,6,0,-2
COc1ccc(/C=N/Nc2ccc(C(=O)O)cc2)cc1OC,3,-2,21,28,33*,-2
O=C(NCCc1cccs1)c1ccc(Cl)c(Cl)c1,-3,-1,-27,94*,37*,·
O=C(C[C@H]1C=C[C@H](NC(=O)C2CCOCC2)[C@H](CO)O1)NCC1CCCCC1,·,·,-4,·,·,·
COc1ccc(-c2cccc(NS(=O)(=O)c3cc([N+](=O)[O-])ccc3C)c2)nn1,3,5,9,5,8,135*
Cc1ccc(S(=O)(=O)Nc2ccc3cn[nH]c3c2)c(C)c1,0,·,-12,-11,2,·
O=C(Nc1ccnn1C1CCN(C2CCCC2)CC1)c1ccccc1Cl,2,0,14,6,-1,-2
O=C(O)c1ccc(Cl)c(S(=O)(=O)N(Cc2ccccc2)c2ccccc2)c1,1,1,-5,1,0,2
CCc1cccc(CC)c1NC(=O)COC(=O)C1(c2ccc(Cl)cc2)CCCC1,4,-1,-1,-5,·,113*
c1ccc(-c2nc(-c3ccc(-c4ccon4)s3)no2)cc1,-3,7,-12,74,36*,4
O=[N+]([O-])c1ccccc1NCCOc1ccccc1,10,5,-17,65,67*,·
COc1ccc(Nc2nc3ccc(OC)cc3s2)cc1,11,·,7,91*,28,·
C=CCn1c(C)cc(C(=O)COc2ncnc3sccc23)c1C,·,-4,·,74,30,1
C[C@@H]1CN([C@@H](C)CO)C(=O)Cc2cc(NC(=O)CCCN(C)C)ccc2O[C@H]1CN(C)Cc1ccc(Oc2ccccc2)cc1,·,·,33,·,·,-3[16.7 µM]
COc1ccc(-c2cc(=O)c3cc(C)ccc3[nH]2)cc1,·,1,12,107*,45*,·
CCc1nc2ccc(C(=O)N3CCC(C(N)=O)CC3)cc2nc1CC,-2,·,·,·,·,·
CCN1CCN(c2ccc(NC(=O)c3cccc(F)c3)cc2Cl)CC1,6,2,-17,128*,9,7
O=[N+]([O-])c1ccc(/C=N/n2c(-c3ccccc3)n[nH]c2=S)cc1,14,0,43*,9,-1,-5
CN1C(=O)[C@H]2[C@@H](c3ccc(F)cc3)N3C(=O)c4ccccc4NC(=O)[C@@]3(C)[C@H]2C1=O,·,7,·,-12,·,95*
Cc1ccc2[nH]c3c(c2c1)CC/C(=C/c1ccccc1)C3=O,0,0,·,·,-3,7
CC(C)OC(=O)c1ccc2nc3ccccc3nc2c1,35,5,16,6,43*,·
O=C(COc1ccc(F)cc1Cl)Nc1cc(S(=O)(=O)N2CCOCC2)ccc1N1CCCCC1,-6,-1,1,-2,0,5
C[C@@H]1CN([C@H](C)CO)C(=O)c2cccc(NS(C)(=O)=O)c2O[C@H]1CN(C)C,·,·,11,·,·,1[16.7 µM]
O=[N+]([O-])c1ccccc1/C=N\N1CCN(c2ccccc2)CC1,12,-2,-8,24,4,·
